Experimental data published in PubChem BioAssay (NCI).
Compounds without any hit were thinned out: in the full panel of roughly 83,000, 20% have a hit.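 Note: values are percent growth. 100 is the growth of untreated cells, values between 100 and 0 indicate rising inhibition; between -100 and 0 indicates cell death.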 Activity calls are given as the source filed them.

Each molecule was assayed on LOX IMVI melanoma (assay: NCI-60 one-dose screen, 48 h (100 = growth as untreated, 0 = no growth, -100 = all killed)). Conditions: 10 µM unless noted.
Procedure: Growth inhibition of the LOX IMVI human tumor cell line is measured as a screen for anti-cancer activity. Cells are grown in 96 well plates and exposed to the test compound for 48 hours. Compounds are tested at a single concentration, which is 10^-5 M for most compounds. The reported endpoint is percent growth (GI% or GIPRCNT), where numbers from 0 - 100% represent growth inhibition, and numbers from -100% - 0 represent cell death. For example, a value of 40 represents 60% growth inhibition. A value of 0 means no net growth occurred over the course of the experiment. A value of -40 indicates 40% of cells at the beginning of the experiment died by the end of the experiment. A value of -100 means all cells are dead at the end of the experiment.
NCI-60 Human Tumor Cell Lines Screen was performed using the standard one-dose NCI protocol, which is described in more detail at https://dtp.cancer.gov/discovery_development/nci-60/default.htm.
Compounds with GIPRCNT values below 10 were considered active. Activity score was based on GIPRCNT using the following formula: […]
Score is 0 for GIPRCNT values of 100 or above, 50 for GIPRCNT values of 0, and 100 for GIPRCNT values of -100.

| SMILES | growth |
| --- | --- |
| Cc1ccc(-c2nc(-c3cn(C)c4ncccc34)cs2)cc1 | -41% [100 µM] (active) |
| N#C/C(=C\c1cn(Cc2ccccc2)c2ccccc12)C(=O)Nc1ncc(Cc2ccccc2Cl)s1 | 24.7% (inactive) |
| N#C/C(=C\C=C\c1ccc(-c2cc(Cl)ccc2Cl)o1)c1nc2ccccc2s1 | 90.9% (inactive) |
| CCCCNC(=O)c1cc([N+](=O)[O-])cc(C2CCCCC2)c1O | 36.2% (inactive) |
| CN(C)c1ccc(/C=C(\C#N)c2cc3ccccc3[nH]2)cc1 | 27.6% (inactive) |
| CCOC(=O)C(=CNc1cnc(Nc2ccc(N3CCOCC3)cc2)nc1Oc1ccc(OC)cc1)C(=O)OCC | 39.3% (inactive) |
| Cc1ccc(S(=O)(=O)OCCCOS(=O)(=O)c2ccc(C)cc2)cc1 | 108% (inactive) |
| O=C(O)COc1ccc(Cl)c(Cl)c1 | 97.9% (inactive) |
| Cc1cccc(N2CCC(=O)NC2=S)c1 | 97.2% (inactive) |
| O=c1c2c3c(sc2n2c(-c4cc(-c5ccccc5)no4)nnc2n1Cc1ccccc1)CCCC3 | 81% (inactive) |
| NS(=O)(=O)c1ccc(NC(=O)/C(=C\c2ccc(Cl)cc2Cl)NC(=O)c2ccccc2)cc1 | 96.2% (inactive) |
| C#CCNC(=O)[C@]1(C)CCC[C@@]2(C)[C@H]1CC=C1C=C(C(C)C)CC[C@@H]12 | 96.8% (inactive) |
| CSC1=Nc2c(c(C)c(-c3ccccc3)n2CCCC(=O)O)C2=NC(=O)C[C@H](C)N12 | 94.9% (inactive) |
| O=C(/C=C/c1ccc(Cl)cc1)c1cccc(OCCCOc2cccc(C(=O)/C=C/c3ccc(Cl)cc3)c2)c1 | 99.1% (inactive) |
| O=C1c2ccccc2C(=O)c2c1cc1c(c2[N+](=O)[O-])OCO1 | 2.79% (active) |
| CCOC(=O)c1c(C)nc2ccccc2c1/C=C/c1ccccc1 | 71.8% (inactive) |
| O=C(CCSc1nnc2n(Cc3ccccc3)c(=O)c3c4c(sc3n12)CCCC4)N1CCN(c2ccccc2)CC1 | 100% (inactive) |
| CCSc1oc(C)nc1[P+](c1ccccc1)(c1ccccc1)c1ccccc1 | 25.7% (inactive) |
| Nc1ncnc2c1N=C(c1ccc3c(c1)OCO3)CC(c1cccc(Nc3ccnc4cc(C(F)(F)F)ccc34)c1)N2 (stereo not given) | 51.8% (inactive) |
| CN1CCN(C(=S)SCCCCOc2cc(=O)oc3ccccc23)CC1 | 93.9% (inactive) |

| SMILES | growth |
| --- | --- |
| C[C@H](CCCC(=O)NCC#CCN1CCN(C)CC1)[C@H]1CC[C@H]2[C@@H]3CC[C@@H]4CC(=O)CC[C@]4(C)[C@H]3CC[C@]12C | 86.7% (inactive) |
| Fc1ccc(Cn2cc(CSc3nc4ccccc4o3)nn2)cc1 | 107% (inactive) |
| COc1ccc(C(=O)Cn2c(C(=O)c3ccc(OC)cc3)nc3ccccc32)cc1 | 38.8% (inactive) |
| CCOC(=O)CC1CSC(Nc2ccccc2)=N1 (stereo not given) | 97.3% (inactive) |
| Cc1ccc(-c2csc(NC(=O)c3ccccc3CN3C(=O)c4ccccc4C3=O)n2)cc1 | 99.3% (inactive) |
| COc1cccc(C(=O)NNc2nc(Cl)nc(Cl)n2)c1 | 97% (inactive) |
| CC1C(/C=N/NC(N)=S)C(C#N)(C#N)C1(C#N)C#N (stereo not given) | 109% (inactive) |
| COC(=O)CC[C@@H]1O[C@@H](c2ccc(F)cc2)[C@@H](O)[C@H]1O | 99.8% (inactive) |
| COC(=O)/C=C1/SC(=Nc2ccc([N+](=O)[O-])cc2)N(CCc2c[nH]c3ccc(O)cc23)C1=O | -21.9% (active) |
| Cc1ccc(C(=O)c2ccc(CC(=O)N=Nc3c(O)[nH]c4ccc(Br)cc34)n2C)cc1 | 88.9% (inactive) |
| O=C(/C=C/c1ccc(Oc2ccc(Br)cc2)cc1)c1ccc(Br)cc1 | 96.2% (inactive) |
| COc1cnc2c(c1)C(=O)c1c-2n(CCCCl)c(=O)c2ccncc12 | 33.8% (inactive) |
| NC(=O)c1cccc([C@@H]2O[C@H](CO)[C@@H](O)[C@H]2O)c1 | 91.5% (inactive) |
| Cc1ccc(C)c(/C=C2\CN(C(=O)OC(C)(C)C)C/C(=C\c3cc(C)ccc3C)C2=O)c1 | 0.926% (active) |
| CCN1C(=O)N(CC)C2C1NN=c1s/c(=C\c3cnc(C)n3C)c(=O)n12 (stereo not given) | 34.5% (inactive) |
| C=C1C(=O)O[C@H]2[C@H]1CC/C(COC(=O)/C=C\C(=O)NCc1ccc(Cn3c(=O)sn(CCCl)c3=O)cc1)=C\CC[C@@]1(C)O[C@@H]21 | 67.2% (inactive) |
| O=C1/C(=C/c2ccccn2)NC(=S)N1c1ccccc1Cl | 12.1% (inactive) |
| Clc1c(Cl)[n+](Cc2ccc3ccccc3c2)cn1Cc1ccc2ccccc2c1 | -21.4% (active) |
| C/C(=N\O)c1ccc(NC(=O)CSc2nnc(-c3cc(-c4ccc(S(C)(=O)=O)cc4)nc4ccccc34)n2-c2ccccc2)cc1 | 76.7% (inactive) |
| Cc1ccc(C(=O)Nc2cccc(C#Cc3cccc4[nH]nc(N)c34)c2)cc1C(F)(F)F | 25.4% (inactive) |
